# Reference: article PMC7862700, “An all-to-all approach to the identification of sequence-specific readers for epigenetic DNA modifications on cytosine”
# Legend:
# Test in all cases: DAPPL (digital affinity profiling via proximity ligation, sequencing); 10 mM Tris-HCl pH 7.5, 50 mM NaCl, 1 mM DTT, 4% glycerol, room temperature, 30 min; GST-TFs on glutathione beads, 16-mer random dsDNA library, 0.1% formaldehyde crosslink after washing; high values mean tight binding
# Conditions in all cases: protein: recombinant; tags: N-terminal GST; dsDNA, one strand shown
# FLI1 = target: T1, FLI1 (Homo sapiens, UniProt Q01543 1-452)
# T1 sequence: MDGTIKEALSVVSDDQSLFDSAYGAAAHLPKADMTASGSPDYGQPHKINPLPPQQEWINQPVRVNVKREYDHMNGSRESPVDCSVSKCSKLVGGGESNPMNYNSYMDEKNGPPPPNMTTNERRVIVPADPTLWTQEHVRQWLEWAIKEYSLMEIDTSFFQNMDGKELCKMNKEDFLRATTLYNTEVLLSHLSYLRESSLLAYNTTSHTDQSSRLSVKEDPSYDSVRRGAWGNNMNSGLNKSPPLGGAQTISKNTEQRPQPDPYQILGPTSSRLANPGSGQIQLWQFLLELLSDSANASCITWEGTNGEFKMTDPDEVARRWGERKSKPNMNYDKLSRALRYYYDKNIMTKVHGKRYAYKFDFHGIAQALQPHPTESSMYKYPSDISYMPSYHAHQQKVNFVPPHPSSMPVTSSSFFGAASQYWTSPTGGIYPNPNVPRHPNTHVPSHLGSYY
# Summary of the method: (§1)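 Binding signal is defined as a hexamer's read frequency for one factor over its frequency for the tag-only sample. To obtain reads, GST-fused human transcription factors were expressed in yeast, captured on glutathione beads, barcoded with DNA and pooled with that sample. Pools met 200 nmole of a 16-mer random double-stranded DNA library in Tris/NaCl/DTT/glycerol buffer for 30 min at room temperature before washing, 0.1% formaldehyde crosslinking, proximity ligation (BsaI/T4 ligase, 1 h, 37 °C), PCR and Illumina NextSeq500 sequencing.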
# ELK1 = target: T2, ELK1 (Homo sapiens, UniProt P19419 1-428)
# T2 sequence: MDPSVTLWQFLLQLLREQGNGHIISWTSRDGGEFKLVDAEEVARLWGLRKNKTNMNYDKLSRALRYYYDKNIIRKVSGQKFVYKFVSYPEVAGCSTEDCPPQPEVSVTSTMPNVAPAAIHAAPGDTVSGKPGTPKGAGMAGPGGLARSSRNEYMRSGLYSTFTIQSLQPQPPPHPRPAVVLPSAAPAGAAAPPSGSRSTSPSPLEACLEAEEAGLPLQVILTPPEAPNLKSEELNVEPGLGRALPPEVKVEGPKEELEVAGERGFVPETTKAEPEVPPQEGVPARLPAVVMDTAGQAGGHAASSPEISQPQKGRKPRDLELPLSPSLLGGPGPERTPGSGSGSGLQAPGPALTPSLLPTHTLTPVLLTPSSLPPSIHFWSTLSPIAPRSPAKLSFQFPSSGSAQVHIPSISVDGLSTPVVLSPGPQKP
# Summary of the method: as §1
# GABPA = target: T3, GABPA (Homo sapiens, UniProt Q06546 1-454)
# T3 sequence: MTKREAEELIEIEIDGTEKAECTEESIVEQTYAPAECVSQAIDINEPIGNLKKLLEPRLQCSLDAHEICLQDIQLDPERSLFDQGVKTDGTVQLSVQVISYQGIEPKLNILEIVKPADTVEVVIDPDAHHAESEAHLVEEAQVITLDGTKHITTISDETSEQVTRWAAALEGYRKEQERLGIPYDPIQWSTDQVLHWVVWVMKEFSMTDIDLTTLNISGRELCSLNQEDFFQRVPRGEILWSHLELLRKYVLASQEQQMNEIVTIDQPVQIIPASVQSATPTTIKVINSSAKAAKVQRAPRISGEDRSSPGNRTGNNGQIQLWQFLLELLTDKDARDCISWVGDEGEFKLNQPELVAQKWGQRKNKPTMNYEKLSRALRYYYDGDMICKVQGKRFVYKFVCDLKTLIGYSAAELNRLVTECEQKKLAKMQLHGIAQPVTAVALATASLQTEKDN
# Summary of the method: as §1
# ERG = target: T4, ERG (Homo sapiens, UniProt P11308 1-479)
# T4 sequence: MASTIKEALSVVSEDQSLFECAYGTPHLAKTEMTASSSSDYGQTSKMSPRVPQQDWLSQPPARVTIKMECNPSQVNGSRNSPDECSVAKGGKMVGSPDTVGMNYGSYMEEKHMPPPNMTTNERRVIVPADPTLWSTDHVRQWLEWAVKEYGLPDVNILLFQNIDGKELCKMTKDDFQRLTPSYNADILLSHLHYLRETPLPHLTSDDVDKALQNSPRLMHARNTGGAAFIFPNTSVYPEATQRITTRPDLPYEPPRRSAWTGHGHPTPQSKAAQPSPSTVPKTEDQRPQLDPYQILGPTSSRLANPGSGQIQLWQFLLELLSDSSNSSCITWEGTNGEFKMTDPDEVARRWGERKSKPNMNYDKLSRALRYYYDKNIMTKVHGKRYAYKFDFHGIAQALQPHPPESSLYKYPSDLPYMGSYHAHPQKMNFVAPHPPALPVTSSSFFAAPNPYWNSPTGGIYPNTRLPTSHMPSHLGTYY
# Summary of the method: as §1
# ELF1 = ELF1 (Homo sapiens, UniProt P32519 1-619)
# Sequence of ELF1 (P32519 whole entry): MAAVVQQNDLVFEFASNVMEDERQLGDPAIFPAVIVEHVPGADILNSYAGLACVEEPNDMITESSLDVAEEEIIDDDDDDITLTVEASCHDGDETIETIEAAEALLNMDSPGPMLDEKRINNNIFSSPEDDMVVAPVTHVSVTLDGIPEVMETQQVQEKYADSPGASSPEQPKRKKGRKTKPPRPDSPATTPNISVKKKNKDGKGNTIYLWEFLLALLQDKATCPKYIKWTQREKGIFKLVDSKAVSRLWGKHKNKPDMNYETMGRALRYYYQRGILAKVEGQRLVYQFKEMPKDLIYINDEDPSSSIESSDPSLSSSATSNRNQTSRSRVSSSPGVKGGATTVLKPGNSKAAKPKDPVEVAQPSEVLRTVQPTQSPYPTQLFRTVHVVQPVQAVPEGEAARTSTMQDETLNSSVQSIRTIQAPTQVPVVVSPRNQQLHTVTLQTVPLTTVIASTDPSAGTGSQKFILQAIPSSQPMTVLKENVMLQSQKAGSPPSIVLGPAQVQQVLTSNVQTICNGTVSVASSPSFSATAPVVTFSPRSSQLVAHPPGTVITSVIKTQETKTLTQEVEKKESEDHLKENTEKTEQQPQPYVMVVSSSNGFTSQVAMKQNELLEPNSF
# Summary of the method: as §1
# EHF = target: T5, EHF (Homo sapiens, UniProt Q9NZC4 1-300)
# T5 sequence: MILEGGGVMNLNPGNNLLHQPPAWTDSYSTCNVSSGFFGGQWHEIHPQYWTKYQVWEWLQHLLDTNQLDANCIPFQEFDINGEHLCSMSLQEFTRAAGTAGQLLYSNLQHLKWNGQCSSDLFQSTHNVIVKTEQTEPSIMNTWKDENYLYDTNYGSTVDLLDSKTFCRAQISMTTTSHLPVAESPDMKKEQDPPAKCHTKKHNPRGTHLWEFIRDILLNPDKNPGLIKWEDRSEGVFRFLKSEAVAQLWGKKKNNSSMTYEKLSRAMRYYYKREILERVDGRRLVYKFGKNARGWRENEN
# Summary of the method: as §1
# SPI1 = SPI1 (Homo sapiens, UniProt P17947 1-270)
# Summary of the method: as §1
# ELK3 = target: T6, ELK3 (Homo sapiens, UniProt P41970 1-407)
# T6 sequence: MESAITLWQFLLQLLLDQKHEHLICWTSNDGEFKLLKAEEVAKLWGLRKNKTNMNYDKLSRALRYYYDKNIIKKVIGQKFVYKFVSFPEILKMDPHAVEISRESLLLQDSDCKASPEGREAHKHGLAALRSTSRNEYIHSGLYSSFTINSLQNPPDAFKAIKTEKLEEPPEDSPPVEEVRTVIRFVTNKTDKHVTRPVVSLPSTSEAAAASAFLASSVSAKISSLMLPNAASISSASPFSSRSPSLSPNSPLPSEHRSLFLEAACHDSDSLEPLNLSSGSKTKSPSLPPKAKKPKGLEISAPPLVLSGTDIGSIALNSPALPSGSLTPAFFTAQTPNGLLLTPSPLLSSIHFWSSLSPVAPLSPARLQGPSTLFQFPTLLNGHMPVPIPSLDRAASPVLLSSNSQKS
# Summary of the method: as §1
# FEV = target: T7, FEV (Homo sapiens, UniProt Q99581 1-238)
# T7 sequence: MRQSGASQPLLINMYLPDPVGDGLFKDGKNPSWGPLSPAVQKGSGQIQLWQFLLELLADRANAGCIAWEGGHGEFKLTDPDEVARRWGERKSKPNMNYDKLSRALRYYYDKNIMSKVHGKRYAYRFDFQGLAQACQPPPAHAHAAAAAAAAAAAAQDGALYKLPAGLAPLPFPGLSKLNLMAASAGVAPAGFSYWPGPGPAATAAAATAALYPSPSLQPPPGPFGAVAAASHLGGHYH
# Summary of the method: as §1
# ETV5 = ETV5 (Homo sapiens, UniProt P41161 1-510)
# Sequence of ETV5 (P41161 whole entry): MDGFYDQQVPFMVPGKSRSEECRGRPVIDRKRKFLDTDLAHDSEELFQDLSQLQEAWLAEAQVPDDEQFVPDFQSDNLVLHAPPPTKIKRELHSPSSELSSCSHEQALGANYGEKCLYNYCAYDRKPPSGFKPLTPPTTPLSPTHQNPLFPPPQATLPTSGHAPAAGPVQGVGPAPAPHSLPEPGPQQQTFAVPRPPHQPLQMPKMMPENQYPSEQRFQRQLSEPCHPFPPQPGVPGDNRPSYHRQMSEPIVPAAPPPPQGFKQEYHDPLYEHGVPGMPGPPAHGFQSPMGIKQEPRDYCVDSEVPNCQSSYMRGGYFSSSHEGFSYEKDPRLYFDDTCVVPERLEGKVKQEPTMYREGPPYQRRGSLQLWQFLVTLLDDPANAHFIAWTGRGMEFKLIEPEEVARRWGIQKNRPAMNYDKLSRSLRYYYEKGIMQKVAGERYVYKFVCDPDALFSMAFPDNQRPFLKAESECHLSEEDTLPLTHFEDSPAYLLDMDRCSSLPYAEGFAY
# Summary of the method: as §1
# ELF4 = ELF4 (Homo sapiens, UniProt Q99607 1-663)
# Sequence of ELF4 (Q99607 whole entry): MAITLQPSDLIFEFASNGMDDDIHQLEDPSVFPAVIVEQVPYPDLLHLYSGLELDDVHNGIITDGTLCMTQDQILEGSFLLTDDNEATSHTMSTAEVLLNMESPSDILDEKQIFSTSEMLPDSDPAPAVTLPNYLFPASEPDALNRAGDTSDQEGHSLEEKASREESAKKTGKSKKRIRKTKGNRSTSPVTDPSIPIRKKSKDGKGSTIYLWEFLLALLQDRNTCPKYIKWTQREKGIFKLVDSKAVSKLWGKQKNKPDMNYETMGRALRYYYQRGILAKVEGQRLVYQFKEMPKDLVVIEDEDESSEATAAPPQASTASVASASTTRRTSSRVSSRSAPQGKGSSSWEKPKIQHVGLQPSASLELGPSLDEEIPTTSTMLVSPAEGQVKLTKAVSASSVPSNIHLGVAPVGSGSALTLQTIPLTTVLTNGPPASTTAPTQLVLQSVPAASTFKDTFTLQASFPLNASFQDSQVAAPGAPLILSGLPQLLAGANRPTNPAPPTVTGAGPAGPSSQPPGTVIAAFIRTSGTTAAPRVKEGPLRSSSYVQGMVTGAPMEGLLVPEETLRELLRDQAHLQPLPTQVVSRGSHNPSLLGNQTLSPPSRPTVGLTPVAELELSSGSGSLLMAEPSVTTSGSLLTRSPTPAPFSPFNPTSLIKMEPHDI
# Summary of the method: as §1
# ETV1 = ETV1 (Homo sapiens, UniProt P50549 1-477)
# Sequence of ETV1 (P50549 whole entry): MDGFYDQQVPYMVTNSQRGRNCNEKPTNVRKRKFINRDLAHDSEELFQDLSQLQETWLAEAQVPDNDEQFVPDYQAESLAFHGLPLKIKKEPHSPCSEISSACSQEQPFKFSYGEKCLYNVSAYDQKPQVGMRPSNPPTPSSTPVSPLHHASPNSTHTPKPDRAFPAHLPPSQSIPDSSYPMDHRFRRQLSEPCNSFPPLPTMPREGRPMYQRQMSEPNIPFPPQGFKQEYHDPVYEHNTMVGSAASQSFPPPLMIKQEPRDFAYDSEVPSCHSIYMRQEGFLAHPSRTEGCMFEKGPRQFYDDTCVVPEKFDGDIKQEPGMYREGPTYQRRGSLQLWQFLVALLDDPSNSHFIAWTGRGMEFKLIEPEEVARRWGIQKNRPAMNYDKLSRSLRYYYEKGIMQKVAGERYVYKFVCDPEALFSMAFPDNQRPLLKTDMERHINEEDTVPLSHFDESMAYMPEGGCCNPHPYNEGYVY
# Summary of the method: as §1
# ERF = target: T8, ERF (Homo sapiens, UniProt P50548 1-548)
# T8 sequence: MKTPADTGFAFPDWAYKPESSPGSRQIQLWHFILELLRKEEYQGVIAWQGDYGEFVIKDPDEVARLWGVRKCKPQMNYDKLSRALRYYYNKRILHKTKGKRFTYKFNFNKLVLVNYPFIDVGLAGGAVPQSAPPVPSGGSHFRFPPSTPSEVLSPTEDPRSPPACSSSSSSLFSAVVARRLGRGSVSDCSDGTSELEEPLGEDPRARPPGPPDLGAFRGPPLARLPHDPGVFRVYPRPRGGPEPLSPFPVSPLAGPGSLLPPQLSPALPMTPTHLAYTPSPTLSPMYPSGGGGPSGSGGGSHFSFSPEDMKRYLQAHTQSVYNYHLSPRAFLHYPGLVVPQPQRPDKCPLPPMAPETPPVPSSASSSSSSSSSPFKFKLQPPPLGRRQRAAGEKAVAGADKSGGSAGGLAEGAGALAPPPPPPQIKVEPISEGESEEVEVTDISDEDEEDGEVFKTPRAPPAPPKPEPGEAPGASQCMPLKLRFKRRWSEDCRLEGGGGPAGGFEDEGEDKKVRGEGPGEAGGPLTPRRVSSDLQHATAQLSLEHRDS
# Summary of the method: as §1
# ETV3L = target: T9, ETV3L (Homo sapiens, UniProt Q6ZN32 1-361)
# T9 sequence: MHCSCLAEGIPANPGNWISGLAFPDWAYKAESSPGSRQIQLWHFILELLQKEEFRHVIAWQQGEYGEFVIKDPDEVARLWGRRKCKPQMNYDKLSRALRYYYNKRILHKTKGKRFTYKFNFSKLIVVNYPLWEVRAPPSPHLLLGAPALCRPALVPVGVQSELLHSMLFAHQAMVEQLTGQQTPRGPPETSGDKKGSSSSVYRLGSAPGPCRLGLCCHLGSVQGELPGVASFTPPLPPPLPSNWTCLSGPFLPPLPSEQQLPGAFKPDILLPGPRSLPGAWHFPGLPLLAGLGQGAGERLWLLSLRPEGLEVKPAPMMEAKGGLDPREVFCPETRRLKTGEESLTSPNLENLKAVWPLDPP
# Summary of the method: as §1
# ETS2 = target: T10, ETS2 (Homo sapiens, UniProt P15036 1-469)
# T10 sequence: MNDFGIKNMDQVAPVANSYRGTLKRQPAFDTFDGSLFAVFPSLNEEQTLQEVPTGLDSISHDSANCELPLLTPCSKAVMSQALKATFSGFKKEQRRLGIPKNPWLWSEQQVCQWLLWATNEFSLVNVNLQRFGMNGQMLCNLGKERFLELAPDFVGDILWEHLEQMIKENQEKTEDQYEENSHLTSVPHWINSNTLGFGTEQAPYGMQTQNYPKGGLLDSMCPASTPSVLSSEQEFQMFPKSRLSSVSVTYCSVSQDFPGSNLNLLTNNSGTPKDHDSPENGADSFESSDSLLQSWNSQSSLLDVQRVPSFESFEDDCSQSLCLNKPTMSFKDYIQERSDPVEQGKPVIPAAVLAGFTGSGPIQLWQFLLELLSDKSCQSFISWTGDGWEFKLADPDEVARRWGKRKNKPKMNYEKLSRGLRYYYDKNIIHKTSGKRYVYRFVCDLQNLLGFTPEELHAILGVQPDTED
# Summary of the method: as §1
# ETV3 = target: T11, ETV3 (Homo sapiens, UniProt P41162-2 1-143)
# T11 sequence: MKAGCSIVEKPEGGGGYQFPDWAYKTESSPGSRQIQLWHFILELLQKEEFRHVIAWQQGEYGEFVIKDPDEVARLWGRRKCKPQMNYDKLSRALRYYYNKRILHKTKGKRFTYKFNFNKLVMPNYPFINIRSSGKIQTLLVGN
# Summary of the method: as §1
# ETV6 = ETV6 (Homo sapiens, UniProt P41212 1-452)
# Sequence of ETV6 (P41212 whole entry): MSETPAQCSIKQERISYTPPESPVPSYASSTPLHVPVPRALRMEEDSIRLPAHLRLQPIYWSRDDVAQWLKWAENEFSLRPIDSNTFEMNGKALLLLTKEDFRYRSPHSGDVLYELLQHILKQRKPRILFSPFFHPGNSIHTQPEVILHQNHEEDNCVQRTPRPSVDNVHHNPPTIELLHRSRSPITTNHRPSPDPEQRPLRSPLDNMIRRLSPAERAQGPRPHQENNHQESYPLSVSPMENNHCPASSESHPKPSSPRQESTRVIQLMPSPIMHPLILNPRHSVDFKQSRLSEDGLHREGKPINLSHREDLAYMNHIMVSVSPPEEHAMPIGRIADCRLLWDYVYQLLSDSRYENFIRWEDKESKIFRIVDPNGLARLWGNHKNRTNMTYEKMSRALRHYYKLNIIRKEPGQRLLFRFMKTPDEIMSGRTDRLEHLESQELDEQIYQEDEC
# Summary of the method: as §1
sequence,measurement,setting,value
CACATG,binding signal,FLI1,"1.18 fold enrichment (6-mer frequency, TF over GST control)"
same,binding signal,ELK1,"1.1 fold enrichment (6-mer frequency, TF over GST control)"
same,binding signal,GABPA,"1.07 fold enrichment (6-mer frequency, TF over GST control)"
same,binding signal,ERG,"1.07 fold enrichment (6-mer frequency, TF over GST control)"
same,binding signal,ELF1,"1.16 fold enrichment (6-mer frequency, TF over GST control)"
same,binding signal,EHF,"1.16 fold enrichment (6-mer frequency, TF over GST control)"
same,binding signal,SPI1,"1.11 fold enrichment (6-mer frequency, TF over GST control)"
same,binding signal,ELK3,"1.14 fold enrichment (6-mer frequency, TF over GST control)"
same,binding signal,FEV,"1.11 fold enrichment (6-mer frequency, TF over GST control)"
same,binding signal,ETV5,"1.1 fold enrichment (6-mer frequency, TF over GST control)"
same,binding signal,ELF4,"1.09 fold enrichment (6-mer frequency, TF over GST control)"
same,binding signal,ETV1,"1.1 fold enrichment (6-mer frequency, TF over GST control)"
same,binding signal,ERF,"1.12 fold enrichment (6-mer frequency, TF over GST control)"
same,binding signal,ETV3L,"1.03 fold enrichment (6-mer frequency, TF over GST control)"
same,binding signal,ETS2,"1.11 fold enrichment (6-mer frequency, TF over GST control)"
same,binding signal,ETV3,"1.07 fold enrichment (6-mer frequency, TF over GST control)"
same,binding signal,ETV6,"1.06 fold enrichment (6-mer frequency, TF over GST control)"
